Assays:
[1] = target: Sphingosine kinase 1 (Homo sapiens) (UniProt Q9NYA1); conditions: at 1 µM;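 also: mean SPHK1 inhibition value reported from the GSK PKIS kinase panel screen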
[2] = target: T1, Sphingosine kinase 2 (Homo sapiens) (UniProt Q9NRA0); conditions: at 0.1 µM
T1 sequence (whole entry): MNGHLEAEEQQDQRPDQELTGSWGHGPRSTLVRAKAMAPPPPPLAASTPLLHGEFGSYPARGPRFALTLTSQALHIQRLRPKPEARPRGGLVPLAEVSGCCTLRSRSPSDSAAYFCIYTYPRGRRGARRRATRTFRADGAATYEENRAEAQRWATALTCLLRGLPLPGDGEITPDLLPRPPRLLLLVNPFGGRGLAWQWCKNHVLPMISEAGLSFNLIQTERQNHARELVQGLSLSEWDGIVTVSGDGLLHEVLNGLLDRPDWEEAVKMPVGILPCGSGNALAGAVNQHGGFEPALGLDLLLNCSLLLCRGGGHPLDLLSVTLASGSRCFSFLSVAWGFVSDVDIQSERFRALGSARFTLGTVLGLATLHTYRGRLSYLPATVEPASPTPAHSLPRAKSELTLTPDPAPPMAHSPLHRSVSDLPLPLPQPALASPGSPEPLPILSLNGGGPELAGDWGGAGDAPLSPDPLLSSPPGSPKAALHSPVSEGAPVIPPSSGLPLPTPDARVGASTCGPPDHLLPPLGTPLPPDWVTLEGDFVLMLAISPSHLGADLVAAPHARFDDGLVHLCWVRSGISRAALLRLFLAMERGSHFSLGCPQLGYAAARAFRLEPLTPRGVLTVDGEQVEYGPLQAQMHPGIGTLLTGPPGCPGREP

[3] = target: T1, Sphingosine kinase 2 (Homo sapiens); conditions: at 1 µM
[4] = target: Casein kinase II subunit alpha (Homo sapiens) (UniProt P68400); conditions: at 0.1 µM
Casein kinase II subunit alpha (Homo sapiens), sequence (P68400 whole entry, looked up): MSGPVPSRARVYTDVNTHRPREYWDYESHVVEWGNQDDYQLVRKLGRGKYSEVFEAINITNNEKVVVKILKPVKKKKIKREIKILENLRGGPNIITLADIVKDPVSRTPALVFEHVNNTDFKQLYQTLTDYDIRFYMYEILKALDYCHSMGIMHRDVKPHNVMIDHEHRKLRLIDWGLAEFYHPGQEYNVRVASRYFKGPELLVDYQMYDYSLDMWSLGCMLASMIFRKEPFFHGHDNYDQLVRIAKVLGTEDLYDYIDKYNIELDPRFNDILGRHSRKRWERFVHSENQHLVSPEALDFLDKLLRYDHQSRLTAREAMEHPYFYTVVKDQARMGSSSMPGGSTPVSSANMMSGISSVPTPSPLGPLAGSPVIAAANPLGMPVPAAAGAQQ

[5] = target: Casein kinase II subunit alpha (Homo sapiens) (UniProt P68400); conditions: at 1 µM
[6] = target: T2, Inhibitor of nuclear factor kappa-B kinase subunit alpha (Homo sapiens) (UniProt O15111); conditions: at 0.1 µM
T2 sequence (whole entry): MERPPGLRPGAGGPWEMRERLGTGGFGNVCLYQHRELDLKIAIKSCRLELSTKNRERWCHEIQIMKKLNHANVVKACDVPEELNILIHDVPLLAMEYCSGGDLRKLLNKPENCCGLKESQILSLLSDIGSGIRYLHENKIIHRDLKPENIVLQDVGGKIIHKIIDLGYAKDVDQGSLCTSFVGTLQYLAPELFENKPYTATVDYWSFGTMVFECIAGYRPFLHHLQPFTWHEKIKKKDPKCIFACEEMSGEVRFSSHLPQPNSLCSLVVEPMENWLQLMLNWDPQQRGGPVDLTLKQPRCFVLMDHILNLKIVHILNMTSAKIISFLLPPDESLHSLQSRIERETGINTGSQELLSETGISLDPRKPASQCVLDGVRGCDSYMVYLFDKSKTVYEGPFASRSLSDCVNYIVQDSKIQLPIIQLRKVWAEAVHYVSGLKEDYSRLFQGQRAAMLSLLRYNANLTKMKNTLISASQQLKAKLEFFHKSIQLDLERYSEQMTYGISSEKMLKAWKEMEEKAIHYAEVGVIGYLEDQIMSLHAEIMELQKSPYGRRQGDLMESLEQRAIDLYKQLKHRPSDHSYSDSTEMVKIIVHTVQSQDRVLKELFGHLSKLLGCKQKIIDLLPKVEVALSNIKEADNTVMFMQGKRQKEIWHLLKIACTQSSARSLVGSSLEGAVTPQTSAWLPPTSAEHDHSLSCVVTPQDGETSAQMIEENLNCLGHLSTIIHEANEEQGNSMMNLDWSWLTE

[7] = target: T2, Inhibitor of nuclear factor kappa-B kinase subunit alpha (Homo sapiens); conditions: at 1 µM
[8] = target: T3, Inhibitor of nuclear factor kappa-B kinase subunit beta (Homo sapiens) (UniProt O14920); conditions: at 0.1 µM
T3 sequence (whole entry): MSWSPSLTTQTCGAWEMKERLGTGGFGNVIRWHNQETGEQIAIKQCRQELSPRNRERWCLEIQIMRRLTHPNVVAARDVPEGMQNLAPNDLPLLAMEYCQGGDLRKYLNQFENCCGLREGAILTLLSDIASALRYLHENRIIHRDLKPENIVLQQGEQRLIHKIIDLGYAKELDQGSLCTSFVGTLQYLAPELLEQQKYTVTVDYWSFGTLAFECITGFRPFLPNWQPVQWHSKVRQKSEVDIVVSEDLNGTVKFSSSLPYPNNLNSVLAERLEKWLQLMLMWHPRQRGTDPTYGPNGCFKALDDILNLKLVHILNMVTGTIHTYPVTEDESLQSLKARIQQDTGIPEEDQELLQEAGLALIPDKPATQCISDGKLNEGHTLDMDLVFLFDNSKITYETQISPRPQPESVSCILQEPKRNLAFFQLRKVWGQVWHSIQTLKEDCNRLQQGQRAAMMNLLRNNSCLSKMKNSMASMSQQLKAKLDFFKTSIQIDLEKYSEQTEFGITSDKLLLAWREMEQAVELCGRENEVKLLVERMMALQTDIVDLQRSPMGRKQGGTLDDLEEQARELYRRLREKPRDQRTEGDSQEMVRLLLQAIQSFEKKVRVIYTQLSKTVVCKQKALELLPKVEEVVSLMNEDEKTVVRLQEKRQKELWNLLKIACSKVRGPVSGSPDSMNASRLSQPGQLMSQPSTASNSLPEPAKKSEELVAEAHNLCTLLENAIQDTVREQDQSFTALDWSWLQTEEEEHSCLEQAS

[9] = target: T3, Inhibitor of nuclear factor kappa-B kinase subunit beta (Homo sapiens); conditions: at 1 µM
[10] = target: T4, Inhibitor of nuclear factor kappa-B kinase subunit epsilon (Homo sapiens) (UniProt Q14164); conditions: at 0.1 µM
T4 sequence (whole entry): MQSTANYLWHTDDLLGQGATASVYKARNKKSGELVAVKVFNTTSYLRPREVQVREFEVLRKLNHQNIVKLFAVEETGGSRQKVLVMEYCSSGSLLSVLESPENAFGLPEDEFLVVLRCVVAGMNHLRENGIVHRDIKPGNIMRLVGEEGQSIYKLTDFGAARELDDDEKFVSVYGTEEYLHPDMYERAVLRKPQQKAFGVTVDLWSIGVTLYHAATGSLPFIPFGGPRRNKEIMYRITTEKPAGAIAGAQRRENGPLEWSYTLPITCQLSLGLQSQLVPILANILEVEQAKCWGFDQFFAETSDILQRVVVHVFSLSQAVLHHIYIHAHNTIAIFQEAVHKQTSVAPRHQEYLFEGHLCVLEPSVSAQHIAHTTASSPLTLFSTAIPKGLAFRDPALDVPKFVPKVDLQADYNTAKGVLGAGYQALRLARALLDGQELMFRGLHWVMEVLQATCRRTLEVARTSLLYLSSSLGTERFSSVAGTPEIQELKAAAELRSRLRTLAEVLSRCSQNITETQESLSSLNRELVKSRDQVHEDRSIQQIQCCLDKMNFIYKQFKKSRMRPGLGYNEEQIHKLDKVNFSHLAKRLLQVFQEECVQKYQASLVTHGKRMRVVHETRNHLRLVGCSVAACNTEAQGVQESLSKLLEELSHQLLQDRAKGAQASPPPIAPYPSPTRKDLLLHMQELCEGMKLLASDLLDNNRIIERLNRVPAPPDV

[11] = target: T4, Inhibitor of nuclear factor kappa-B kinase subunit epsilon (Homo sapiens); conditions: at 1 µM
[12] = target: T5, Serine/threonine-protein kinase Nek1 (Homo sapiens) (UniProt Q96PY6); conditions: at 0.1 µM
T5 sequence (whole entry): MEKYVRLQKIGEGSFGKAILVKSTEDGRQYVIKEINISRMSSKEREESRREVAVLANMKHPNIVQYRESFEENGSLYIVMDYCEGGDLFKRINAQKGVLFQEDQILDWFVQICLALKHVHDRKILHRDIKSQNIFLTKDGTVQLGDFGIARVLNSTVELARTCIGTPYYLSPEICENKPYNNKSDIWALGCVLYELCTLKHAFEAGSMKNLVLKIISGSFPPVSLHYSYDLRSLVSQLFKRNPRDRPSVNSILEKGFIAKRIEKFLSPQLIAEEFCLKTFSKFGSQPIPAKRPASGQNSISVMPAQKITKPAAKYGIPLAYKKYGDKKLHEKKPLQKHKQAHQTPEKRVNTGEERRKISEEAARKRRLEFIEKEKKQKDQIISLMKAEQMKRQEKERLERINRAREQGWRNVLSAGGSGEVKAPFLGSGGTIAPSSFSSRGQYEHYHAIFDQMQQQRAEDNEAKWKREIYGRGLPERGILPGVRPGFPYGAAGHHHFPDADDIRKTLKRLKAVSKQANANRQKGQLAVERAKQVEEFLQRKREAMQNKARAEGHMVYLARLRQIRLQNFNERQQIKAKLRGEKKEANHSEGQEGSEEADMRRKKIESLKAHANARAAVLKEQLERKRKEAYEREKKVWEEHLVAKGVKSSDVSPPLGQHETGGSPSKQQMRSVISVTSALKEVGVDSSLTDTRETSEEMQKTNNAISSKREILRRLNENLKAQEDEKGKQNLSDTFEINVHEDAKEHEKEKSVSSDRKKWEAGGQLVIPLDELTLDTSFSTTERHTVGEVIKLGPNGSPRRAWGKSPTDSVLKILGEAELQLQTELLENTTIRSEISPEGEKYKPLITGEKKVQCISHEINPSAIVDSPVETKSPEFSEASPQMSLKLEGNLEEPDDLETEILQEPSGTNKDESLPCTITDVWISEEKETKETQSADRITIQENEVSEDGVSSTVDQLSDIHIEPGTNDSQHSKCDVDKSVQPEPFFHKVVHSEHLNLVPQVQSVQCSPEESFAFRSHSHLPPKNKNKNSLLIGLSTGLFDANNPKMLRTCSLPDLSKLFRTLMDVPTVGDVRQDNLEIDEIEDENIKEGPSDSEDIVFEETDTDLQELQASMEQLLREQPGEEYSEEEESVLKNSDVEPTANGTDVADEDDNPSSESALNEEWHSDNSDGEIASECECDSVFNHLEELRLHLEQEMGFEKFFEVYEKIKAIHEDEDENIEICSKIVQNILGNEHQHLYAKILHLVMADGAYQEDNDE

[13] = target: T5, Serine/threonine-protein kinase Nek1 (Homo sapiens); conditions: at 1 µM
[14] = target: T6, Serine/threonine-protein kinase Nek2 (Homo sapiens) (UniProt P51955); conditions: at 0.1 µM
T6 sequence (whole entry): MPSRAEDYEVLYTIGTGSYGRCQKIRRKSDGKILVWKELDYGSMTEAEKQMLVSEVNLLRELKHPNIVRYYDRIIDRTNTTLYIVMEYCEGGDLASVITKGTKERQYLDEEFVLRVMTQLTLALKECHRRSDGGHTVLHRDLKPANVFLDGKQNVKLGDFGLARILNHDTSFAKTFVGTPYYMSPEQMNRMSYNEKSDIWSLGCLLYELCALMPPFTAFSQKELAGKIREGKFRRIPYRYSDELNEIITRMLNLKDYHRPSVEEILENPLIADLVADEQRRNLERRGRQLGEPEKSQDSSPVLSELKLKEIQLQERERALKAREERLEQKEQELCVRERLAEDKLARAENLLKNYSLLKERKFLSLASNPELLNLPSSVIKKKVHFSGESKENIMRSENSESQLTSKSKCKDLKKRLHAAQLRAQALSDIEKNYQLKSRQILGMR

[15] = target: T6, Serine/threonine-protein kinase Nek2 (Homo sapiens); conditions: at 1 µM
[16] = target: Serine/threonine-protein kinase Nek6 (Homo sapiens) (UniProt Q9HC98); conditions: at 0.1 µM
Serine/threonine-protein kinase Nek6 (Homo sapiens), sequence (Q9HC98 whole entry): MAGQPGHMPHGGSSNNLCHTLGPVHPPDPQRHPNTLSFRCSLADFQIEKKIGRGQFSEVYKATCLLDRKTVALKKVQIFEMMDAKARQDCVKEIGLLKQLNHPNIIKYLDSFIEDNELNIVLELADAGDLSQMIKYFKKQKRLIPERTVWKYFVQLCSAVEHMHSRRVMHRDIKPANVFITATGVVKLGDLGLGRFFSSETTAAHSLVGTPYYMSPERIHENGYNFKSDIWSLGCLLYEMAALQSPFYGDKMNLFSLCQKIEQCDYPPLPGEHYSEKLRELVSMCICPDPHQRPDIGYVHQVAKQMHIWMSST

[17] = target: Serine/threonine-protein kinase Nek6 (Homo sapiens) (UniProt Q9HC98); conditions: at 1 µM
[18] = target: Serine/threonine-protein kinase Nek7 (Homo sapiens) (UniProt Q8TDX7); conditions: at 0.1 µM
Serine/threonine-protein kinase Nek7 (Homo sapiens), sequence (Q8TDX7 whole entry, looked up): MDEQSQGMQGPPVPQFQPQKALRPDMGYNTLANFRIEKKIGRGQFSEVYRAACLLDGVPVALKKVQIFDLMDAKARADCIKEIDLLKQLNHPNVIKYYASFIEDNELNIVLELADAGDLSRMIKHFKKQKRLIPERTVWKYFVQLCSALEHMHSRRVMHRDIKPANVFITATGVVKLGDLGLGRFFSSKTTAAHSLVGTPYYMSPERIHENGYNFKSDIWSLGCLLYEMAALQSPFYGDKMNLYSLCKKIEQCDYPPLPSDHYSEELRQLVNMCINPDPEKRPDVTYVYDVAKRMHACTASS

[19] = target: Serine/threonine-protein kinase Nek7 (Homo sapiens) (UniProt Q8TDX7); conditions: at 1 µM
[20] = target: T7, Serine/threonine-protein kinase Nek9 (Homo sapiens) (UniProt Q8TD19); conditions: at 0.1 µM;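 also: reported value is the mean percent inhibition of NEK9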
T7 sequence (whole entry): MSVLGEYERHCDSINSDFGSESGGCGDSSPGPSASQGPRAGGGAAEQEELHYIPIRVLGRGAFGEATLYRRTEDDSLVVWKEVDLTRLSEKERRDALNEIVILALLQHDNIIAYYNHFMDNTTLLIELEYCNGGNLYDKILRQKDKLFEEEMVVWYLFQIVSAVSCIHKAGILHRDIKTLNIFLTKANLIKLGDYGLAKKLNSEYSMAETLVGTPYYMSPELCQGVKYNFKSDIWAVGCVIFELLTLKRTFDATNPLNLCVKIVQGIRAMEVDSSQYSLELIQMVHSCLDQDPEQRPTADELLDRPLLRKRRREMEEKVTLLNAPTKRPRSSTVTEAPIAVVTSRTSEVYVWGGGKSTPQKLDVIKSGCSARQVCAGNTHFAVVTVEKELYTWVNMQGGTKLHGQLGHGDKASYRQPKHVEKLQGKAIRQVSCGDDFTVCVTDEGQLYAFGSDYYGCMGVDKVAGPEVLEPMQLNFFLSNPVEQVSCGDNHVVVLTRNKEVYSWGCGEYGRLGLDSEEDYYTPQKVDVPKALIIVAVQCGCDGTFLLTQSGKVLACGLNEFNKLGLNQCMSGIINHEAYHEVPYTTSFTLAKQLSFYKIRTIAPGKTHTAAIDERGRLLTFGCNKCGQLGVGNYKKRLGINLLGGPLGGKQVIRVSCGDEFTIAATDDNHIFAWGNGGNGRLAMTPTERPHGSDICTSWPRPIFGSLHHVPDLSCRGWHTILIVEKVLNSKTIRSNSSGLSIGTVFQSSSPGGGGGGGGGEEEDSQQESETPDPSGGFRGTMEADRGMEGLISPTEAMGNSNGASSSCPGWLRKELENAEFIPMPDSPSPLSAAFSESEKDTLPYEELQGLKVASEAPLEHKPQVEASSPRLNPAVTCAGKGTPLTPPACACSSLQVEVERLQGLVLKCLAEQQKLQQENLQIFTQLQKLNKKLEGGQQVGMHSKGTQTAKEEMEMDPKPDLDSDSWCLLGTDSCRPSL

Sphingosine kinase 1 (Homo sapiens), sequence (Q9NYA1 whole entry): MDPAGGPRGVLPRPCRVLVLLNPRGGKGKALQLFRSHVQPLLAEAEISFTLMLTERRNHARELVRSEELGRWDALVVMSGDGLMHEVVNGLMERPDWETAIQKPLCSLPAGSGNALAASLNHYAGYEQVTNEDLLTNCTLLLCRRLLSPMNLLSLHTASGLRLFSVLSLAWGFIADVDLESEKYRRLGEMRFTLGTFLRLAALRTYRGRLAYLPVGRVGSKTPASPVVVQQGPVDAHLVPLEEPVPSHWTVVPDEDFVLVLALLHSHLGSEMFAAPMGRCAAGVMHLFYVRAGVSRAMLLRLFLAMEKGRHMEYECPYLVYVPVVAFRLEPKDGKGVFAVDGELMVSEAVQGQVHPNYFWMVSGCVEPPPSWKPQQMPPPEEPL

Cc1ccc(C(=O)NC2CCCCC2)cc1-c1ccc(C(=O)NCC2CC2)cc1
inhibition [1]: -0.86% | inhibition [2]: -0.91% | inhibition [3]: -1.61% | inhibition [4]: 0.66% | inhibition [5]: -5.06% | inhibition [6]: -3.35% | inhibition [7]: -8.02% | inhibition [8]: 3.29% | inhibition [9]: -2.31% | inhibition [10]: 1.75% | inhibition [11]: 0.57% | inhibition [12]: 1.91% | inhibition [13]: 1.48% | inhibition [14]: 3.04% | inhibition [15]: 3.36% | inhibition [16]: 3.51% | inhibition [17]: -2.96% | inhibition [18]: 4.39% | inhibition [19]: 3.76% | inhibition [20]: -0.48%
